Source: ChEMBL document CHEMBL5606460, “ASAP - DENV-2 NS2B-NS3 protease fluorescence single point” (2024)
Hit rate of the full screen: of about 2,000 compounds, about 110 (5.5%) showed an effect of 50% or more. The list comes from a sample in which strong results are over-represented; it also holds similar structures and randomly drawn compounds. Non-standard residues stand in square brackets, D forms with d. Residues, ends and D or L forms follow the SMILES beside them. Phg = N[C@H](C(=O)O)c1ccccc1; 4Amb = NCc1ccc(C(=O)O)cc1; Nle = CCCC[C@H](N)C(=O)O

Molecular target: Genome polyprotein (dengue virus type 2) (UniProt P29990)
[1] = Thailand/16681/1984, Concentration 25.0 uM, Number of replicates 1.0

## Cn1c(C(=O)Nc2cc(Cl)cc(C(=O)NC(C)(C)CO)c2)cccc1=O
Thailand/16681/1984, Concentration 49.5 uM, Number of replicates 2.0, Standard deviation 0.4081268580659683 %
  inhibition: -0.99%
Thailand/16681/1984, Concentration 99.01 uM, Number of replicates 2.0, Standard deviation 2.113430221710736 %
  inhibition: -1.01%
Thailand/16681/1984, Concentration 198.0 uM, Number of replicates 2.0, Standard deviation 2.072570516879941 %
  inhibition: 0.352%

## NCc1cn(C2CCN(c3nc(-c4ccccc4)cs3)CC2)nn1
Thailand/16681/1984, Concentration 49.5 uM, Number of replicates 2.0, Standard deviation 0.032513427640456005 %
  inhibition: -4.62%
Thailand/16681/1984, Concentration 99.01 uM, Number of replicates 2.0, Standard deviation 1.6651164489567518 %
  inhibition: -3.29%
Thailand/16681/1984, Concentration 198.0 uM, Number of replicates 2.0, Standard deviation 1.091599962537426 %
  inhibition: 0.094%

## CC1(C)C[C@]1(CNC(=O)C1CCN(c2ccc(C=O)cc2)CC1)c1ccccc1
[1]
  inhibition: 12.2%

## O=Cc1ccc(N2CCC(C(=O)N3CCc4c(Br)cccc4C3)CC2)cc1
[1]
  inhibition: 2.83%

## Cc1cc(CO)c2cccc(Cc3ccccc3NC(=O)c3nc(N)n[nH]3)c2n1
Thailand/16681/1984, Concentration 49.95 uM, Number of replicates 2.0, Standard deviation 1.581349166072865 %
  inhibition: 0.804%
Thailand/16681/1984, Concentration 99.9 uM, Number of replicates 2.0, Standard deviation 1.2268610426733166 %
  inhibition: 4.88%

## Cc1cc(CO)c2cccc(Cc3cccc(NC(=O)c4nc(N)n[nH]4)c3)c2n1
Thailand/16681/1984, Concentration 49.95 uM, Number of replicates 2.0, Standard deviation 2.1470069511188496 %
  inhibition: 1.75%
Thailand/16681/1984, Concentration 99.9 uM, Number of replicates 2.0, Standard deviation 2.660737289988502 %
  inhibition: 8.09%

## Cc1cc(CO)c2cccc(NC(=O)c3nc(N)n[nH]3)c2n1
Thailand/16681/1984, Concentration 49.95 uM, Number of replicates 2.0, Standard deviation 1.7045480288991801 %
  inhibition: 42.6%
Thailand/16681/1984, Concentration 99.9 uM, Number of replicates 2.0, Standard deviation 15.015963199334223 %
  inhibition: 67.3%

## O=C(NCCc1cncnc1)c1cn([C@H]2CCCNC2)nn1
Thailand/16681/1984, Concentration 49.5 uM, Number of replicates 2.0, Standard deviation 3.1505652659838077 %
  inhibition: -3.39%
Thailand/16681/1984, Concentration 99.01 uM, Number of replicates 2.0, Standard deviation 0.03260817375590849 %
  inhibition: -4.66%
Thailand/16681/1984, Concentration 198.0 uM, Number of replicates 2.0, Standard deviation 5.615654862136011 %
  inhibition: -0.277%

## Clc1ccc2[nH]cc(Cc3ccc(-c4nn[nH]n4)cc3)c2c1
Thailand/16681/1984, Concentration 99.5 uM, Number of replicates 2.0, Standard deviation 0.137702183454793 %
  inhibition: 89.8%
Thailand/16681/1984, Concentration 295.6 uM, Number of replicates 2.0, Standard deviation 0.013886206472581278 %
  inhibition: 98.9%

## O=C(O)[C@H](c1c[nH]c2ccccc12)N1CCC(c2cnc3ccc[nH]c2-3)CC1
Thailand/16681/1984, Concentration 49.5 uM, Number of replicates 2.0, Standard deviation 2.9336110336729484 %
  inhibition: -1.93%
Thailand/16681/1984, Concentration 99.01 uM, Number of replicates 2.0, Standard deviation 1.2688833051000123 %
  inhibition: -1.4%
Thailand/16681/1984, Concentration 198.0 uM, Number of replicates 2.0, Standard deviation 1.8509089452057481 %
  inhibition: 0.519%

## CCCC[C@H](NC(C)=O)C(=O)N[C@H](C(=O)NCc1ccc(C(N)=O)cc1)c1ccc(OCc2ccccc2)cc1
Thailand/16681/1984, Concentration 49.5 uM, Number of replicates 2.0, Standard deviation 4.54767597440597 %
  inhibition: 18.2%
Thailand/16681/1984, Concentration 99.01 uM, Number of replicates 2.0, Standard deviation 0.08657569598756192 %
  inhibition: 99.9%
Thailand/16681/1984, Concentration 198.0 uM, Number of replicates 2.0, Standard deviation 0.08274539039489186 %
  inhibition: 99.7%

## CCCC[C@H](NC(C)=O)C(=O)N[C@H](C(=O)Nc1ccc(C(N)=O)cc1)c1ccc(OCc2ccccc2)cc1
Thailand/16681/1984, Concentration 49.5 uM, Number of replicates 2.0, Standard deviation 2.073896751762033 %
  inhibition: -0.623%
Thailand/16681/1984, Concentration 99.01 uM, Number of replicates 2.0, Standard deviation 0.38726109133313447 %
  inhibition: 4.02%
Thailand/16681/1984, Concentration 198.0 uM, Number of replicates 2.0, Standard deviation 0.14852549415239058 %
  inhibition: 23%

## CCCC[C@H](NC(C)=O)C(=O)N[C@H](C(=O)NCc1ccc(CN)cc1)c1ccccc1
Thailand/16681/1984, Concentration 49.5 uM, Number of replicates 2.0, Standard deviation 1.3580554366166637 %
  inhibition: 0.537%
Thailand/16681/1984, Concentration 99.01 uM, Number of replicates 2.0, Standard deviation 18.440494023113153 %
  inhibition: 14.1%
Thailand/16681/1984, Concentration 198.0 uM, Number of replicates 2.0, Standard deviation 14.8908767477505 %
  inhibition: 56%

## CCCC[C@H](NC(C)=O)C(=O)N[C@H](C(=O)Nc1cccc(C(N)=O)c1)c1ccc(OCc2ccccc2)cc1
Thailand/16681/1984, Concentration 49.5 uM, Number of replicates 2.0, Standard deviation 1.3015902921422546 %
  inhibition: -0.513%
Thailand/16681/1984, Concentration 99.01 uM, Number of replicates 2.0, Standard deviation 0.5153915569037094 %
  inhibition: 3.33%
Thailand/16681/1984, Concentration 198.0 uM, Number of replicates 2.0, Standard deviation 0.5711740910196359 %
  inhibition: 8.87%

## CCCC[C@H](NC(C)=O)C(=O)N[C@H](C(=O)NCc1ccc(C(N)=O)cc1)c1ccccc1 (Ac-[Nle]-[Phg]-[4Amb]-NH2)
Thailand/16681/1984, Concentration 49.5 uM, Number of replicates 2.0, Standard deviation 0.4432432329236086 %
  inhibition: -1.46%
Thailand/16681/1984, Concentration 99.01 uM, Number of replicates 2.0, Standard deviation 0.9541533154251546 %
  inhibition: -0.354%
Thailand/16681/1984, Concentration 198.0 uM, Number of replicates 2.0, Standard deviation 1.9838414541082603 %
  inhibition: 1.79%

## CCCC[C@H](NC(C)=O)C(=O)N[C@H](C(=O)NCc1ccc(CN)cc1)c1ccc(OCc2ccccc2)cc1
Thailand/16681/1984, Concentration 49.5 uM, Number of replicates 2.0, Standard deviation 1.556187076043376 %
  inhibition: -3.73%
Thailand/16681/1984, Concentration 99.01 uM, Number of replicates 2.0, Standard deviation 1.4164928639405643 %
  inhibition: 9.94%
Thailand/16681/1984, Concentration 198.0 uM, Number of replicates 2.0, Standard deviation 0.0753329398535839 %
  inhibition: 99.6%

## CC(=O)N[C@H](C(=O)Nc1cccc(C(N)=O)c1)c1ccc(OCc2ccccc2)cc1
Thailand/16681/1984, Concentration 49.5 uM, Number of replicates 2.0, Standard deviation 1.41100239398505 %
  inhibition: -2.21%
Thailand/16681/1984, Concentration 99.01 uM, Number of replicates 2.0, Standard deviation 6.402498423083348 %
  inhibition: 0.486%
Thailand/16681/1984, Concentration 198.0 uM, Number of replicates 2.0, Standard deviation 5.599350943845451 %
  inhibition: 0.73%

## CCCCCC(=O)N[C@@H](Cc1ccccc1)C(=O)NCc1cccc(CN)c1
Thailand/16681/1984, Concentration 49.5 uM, Number of replicates 2.0, Standard deviation 0.5911657110409295 %
  inhibition: -0.287%
Thailand/16681/1984, Concentration 99.01 uM, Number of replicates 2.0, Standard deviation 0.7592516208074989 %
  inhibition: -0.251%
Thailand/16681/1984, Concentration 198.0 uM, Number of replicates 2.0, Standard deviation 1.593950905190228 %
  inhibition: -0.639%
